Test results as given in ChEMBL document CHEMBL1961873, “Compounds: GSK PKIS; Assays: Nanosyn kinase panel” (2012).

Experiments:
[1] = target: Sphingosine kinase 1 (Homo sapiens) (UniProt Q9NYA1); conditions: at 1 µM;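 also: mean SPHK1 inhibition value reported from the GSK PKIS kinase panel screen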
[2] = target: T1, Sphingosine kinase 2 (Homo sapiens) (UniProt Q9NRA0); conditions: at 0.1 µM
T1 sequence (whole entry): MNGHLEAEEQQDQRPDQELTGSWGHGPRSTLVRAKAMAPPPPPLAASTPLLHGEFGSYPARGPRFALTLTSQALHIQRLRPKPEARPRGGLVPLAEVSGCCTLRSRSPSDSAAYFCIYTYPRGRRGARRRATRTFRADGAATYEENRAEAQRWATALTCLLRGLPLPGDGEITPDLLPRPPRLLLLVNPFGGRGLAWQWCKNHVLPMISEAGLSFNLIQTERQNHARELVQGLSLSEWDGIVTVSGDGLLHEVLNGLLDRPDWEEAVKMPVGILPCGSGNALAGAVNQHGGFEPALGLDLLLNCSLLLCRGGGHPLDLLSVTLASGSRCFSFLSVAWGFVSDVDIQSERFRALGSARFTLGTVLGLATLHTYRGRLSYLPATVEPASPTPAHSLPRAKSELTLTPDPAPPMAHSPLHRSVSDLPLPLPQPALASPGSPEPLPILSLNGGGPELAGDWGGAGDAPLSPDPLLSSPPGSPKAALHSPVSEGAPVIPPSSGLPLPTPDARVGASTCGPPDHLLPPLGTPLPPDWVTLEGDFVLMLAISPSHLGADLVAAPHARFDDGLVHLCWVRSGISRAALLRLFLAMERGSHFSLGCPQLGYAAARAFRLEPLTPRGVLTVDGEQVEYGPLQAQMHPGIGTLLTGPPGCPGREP

[3] = target: T1, Sphingosine kinase 2 (Homo sapiens); conditions: at 1 µM
[4] = target: Casein kinase II subunit alpha (Homo sapiens) (UniProt P68400); conditions: at 0.1 µM
Casein kinase II subunit alpha (Homo sapiens), sequence (P68400 whole entry, looked up): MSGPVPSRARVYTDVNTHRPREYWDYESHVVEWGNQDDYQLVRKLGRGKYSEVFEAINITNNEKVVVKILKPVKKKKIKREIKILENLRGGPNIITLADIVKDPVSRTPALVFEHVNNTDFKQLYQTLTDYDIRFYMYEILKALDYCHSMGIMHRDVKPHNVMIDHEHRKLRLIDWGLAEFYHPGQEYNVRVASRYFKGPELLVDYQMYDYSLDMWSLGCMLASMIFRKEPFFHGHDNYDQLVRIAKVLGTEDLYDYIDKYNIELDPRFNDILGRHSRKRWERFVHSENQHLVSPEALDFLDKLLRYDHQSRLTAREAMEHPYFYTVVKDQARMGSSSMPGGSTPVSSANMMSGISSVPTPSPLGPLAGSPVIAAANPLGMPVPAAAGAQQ

[5] = target: Casein kinase II subunit alpha (Homo sapiens) (UniProt P68400); conditions: at 1 µM
[6] = target: T2, Inhibitor of nuclear factor kappa-B kinase subunit alpha (Homo sapiens) (UniProt O15111); conditions: at 0.1 µM
T2 sequence (whole entry): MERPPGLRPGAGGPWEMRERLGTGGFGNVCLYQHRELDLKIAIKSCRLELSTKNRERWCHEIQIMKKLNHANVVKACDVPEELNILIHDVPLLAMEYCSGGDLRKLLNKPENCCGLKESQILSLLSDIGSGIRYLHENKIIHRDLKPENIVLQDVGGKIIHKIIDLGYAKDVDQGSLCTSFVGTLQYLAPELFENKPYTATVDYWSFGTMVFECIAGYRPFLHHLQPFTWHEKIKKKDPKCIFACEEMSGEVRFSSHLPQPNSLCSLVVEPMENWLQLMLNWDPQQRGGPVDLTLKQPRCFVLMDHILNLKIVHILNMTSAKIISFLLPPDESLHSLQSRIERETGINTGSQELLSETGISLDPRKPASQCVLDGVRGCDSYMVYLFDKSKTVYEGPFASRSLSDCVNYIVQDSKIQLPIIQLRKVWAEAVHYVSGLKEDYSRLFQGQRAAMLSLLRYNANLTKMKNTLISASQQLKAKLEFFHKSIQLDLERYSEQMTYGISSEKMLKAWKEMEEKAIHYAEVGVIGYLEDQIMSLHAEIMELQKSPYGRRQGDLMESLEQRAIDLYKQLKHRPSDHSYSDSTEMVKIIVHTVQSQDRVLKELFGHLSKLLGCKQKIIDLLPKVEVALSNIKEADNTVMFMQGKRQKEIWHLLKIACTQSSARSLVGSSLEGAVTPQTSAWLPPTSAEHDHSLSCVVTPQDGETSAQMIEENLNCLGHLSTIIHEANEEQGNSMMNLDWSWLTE

[7] = target: T2, Inhibitor of nuclear factor kappa-B kinase subunit alpha (Homo sapiens); conditions: at 1 µM
[8] = target: T3, Inhibitor of nuclear factor kappa-B kinase subunit beta (Homo sapiens) (UniProt O14920); conditions: at 0.1 µM
T3 sequence (whole entry): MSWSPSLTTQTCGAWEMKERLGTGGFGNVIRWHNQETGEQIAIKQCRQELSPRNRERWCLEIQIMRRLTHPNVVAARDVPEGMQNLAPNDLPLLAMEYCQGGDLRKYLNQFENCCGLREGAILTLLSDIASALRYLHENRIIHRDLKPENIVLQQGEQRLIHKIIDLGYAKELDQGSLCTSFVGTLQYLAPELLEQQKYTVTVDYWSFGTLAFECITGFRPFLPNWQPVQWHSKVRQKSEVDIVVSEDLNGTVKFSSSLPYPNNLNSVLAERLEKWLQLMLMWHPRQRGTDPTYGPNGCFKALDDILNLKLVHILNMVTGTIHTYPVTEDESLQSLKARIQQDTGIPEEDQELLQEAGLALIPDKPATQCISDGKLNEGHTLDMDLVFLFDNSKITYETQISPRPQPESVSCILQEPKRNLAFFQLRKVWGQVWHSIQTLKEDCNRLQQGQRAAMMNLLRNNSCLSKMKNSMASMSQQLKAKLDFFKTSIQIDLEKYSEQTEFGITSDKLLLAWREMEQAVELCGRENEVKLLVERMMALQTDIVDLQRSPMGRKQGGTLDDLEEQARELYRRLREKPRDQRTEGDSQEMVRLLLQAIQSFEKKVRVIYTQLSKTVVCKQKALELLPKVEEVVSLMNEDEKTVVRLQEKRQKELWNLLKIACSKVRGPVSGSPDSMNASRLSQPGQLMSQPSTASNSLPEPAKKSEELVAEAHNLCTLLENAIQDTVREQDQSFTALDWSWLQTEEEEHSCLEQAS

[9] = target: T3, Inhibitor of nuclear factor kappa-B kinase subunit beta (Homo sapiens); conditions: at 1 µM
[10] = target: T4, Inhibitor of nuclear factor kappa-B kinase subunit epsilon (Homo sapiens) (UniProt Q14164); conditions: at 0.1 µM
T4 sequence (whole entry): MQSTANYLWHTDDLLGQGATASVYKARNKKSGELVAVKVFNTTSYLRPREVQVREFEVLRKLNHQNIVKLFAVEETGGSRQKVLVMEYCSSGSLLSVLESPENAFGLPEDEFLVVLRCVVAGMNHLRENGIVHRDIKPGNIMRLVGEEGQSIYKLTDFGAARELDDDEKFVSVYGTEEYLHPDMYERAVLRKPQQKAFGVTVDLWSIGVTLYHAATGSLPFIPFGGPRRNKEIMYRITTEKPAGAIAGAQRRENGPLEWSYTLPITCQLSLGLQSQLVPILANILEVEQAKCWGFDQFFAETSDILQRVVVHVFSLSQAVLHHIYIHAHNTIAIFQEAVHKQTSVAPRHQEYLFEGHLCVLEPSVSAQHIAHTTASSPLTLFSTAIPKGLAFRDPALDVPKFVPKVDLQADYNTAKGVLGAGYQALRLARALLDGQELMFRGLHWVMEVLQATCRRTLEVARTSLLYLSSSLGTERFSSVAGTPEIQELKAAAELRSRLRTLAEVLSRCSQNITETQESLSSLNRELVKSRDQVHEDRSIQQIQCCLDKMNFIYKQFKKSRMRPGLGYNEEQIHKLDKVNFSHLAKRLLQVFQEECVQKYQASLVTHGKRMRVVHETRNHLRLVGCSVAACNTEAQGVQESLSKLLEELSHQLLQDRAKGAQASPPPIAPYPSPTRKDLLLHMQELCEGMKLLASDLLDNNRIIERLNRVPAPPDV

[11] = target: T4, Inhibitor of nuclear factor kappa-B kinase subunit epsilon (Homo sapiens); conditions: at 1 µM
[12] = target: T5, Serine/threonine-protein kinase Nek1 (Homo sapiens) (UniProt Q96PY6); conditions: at 0.1 µM
T5 sequence (whole entry): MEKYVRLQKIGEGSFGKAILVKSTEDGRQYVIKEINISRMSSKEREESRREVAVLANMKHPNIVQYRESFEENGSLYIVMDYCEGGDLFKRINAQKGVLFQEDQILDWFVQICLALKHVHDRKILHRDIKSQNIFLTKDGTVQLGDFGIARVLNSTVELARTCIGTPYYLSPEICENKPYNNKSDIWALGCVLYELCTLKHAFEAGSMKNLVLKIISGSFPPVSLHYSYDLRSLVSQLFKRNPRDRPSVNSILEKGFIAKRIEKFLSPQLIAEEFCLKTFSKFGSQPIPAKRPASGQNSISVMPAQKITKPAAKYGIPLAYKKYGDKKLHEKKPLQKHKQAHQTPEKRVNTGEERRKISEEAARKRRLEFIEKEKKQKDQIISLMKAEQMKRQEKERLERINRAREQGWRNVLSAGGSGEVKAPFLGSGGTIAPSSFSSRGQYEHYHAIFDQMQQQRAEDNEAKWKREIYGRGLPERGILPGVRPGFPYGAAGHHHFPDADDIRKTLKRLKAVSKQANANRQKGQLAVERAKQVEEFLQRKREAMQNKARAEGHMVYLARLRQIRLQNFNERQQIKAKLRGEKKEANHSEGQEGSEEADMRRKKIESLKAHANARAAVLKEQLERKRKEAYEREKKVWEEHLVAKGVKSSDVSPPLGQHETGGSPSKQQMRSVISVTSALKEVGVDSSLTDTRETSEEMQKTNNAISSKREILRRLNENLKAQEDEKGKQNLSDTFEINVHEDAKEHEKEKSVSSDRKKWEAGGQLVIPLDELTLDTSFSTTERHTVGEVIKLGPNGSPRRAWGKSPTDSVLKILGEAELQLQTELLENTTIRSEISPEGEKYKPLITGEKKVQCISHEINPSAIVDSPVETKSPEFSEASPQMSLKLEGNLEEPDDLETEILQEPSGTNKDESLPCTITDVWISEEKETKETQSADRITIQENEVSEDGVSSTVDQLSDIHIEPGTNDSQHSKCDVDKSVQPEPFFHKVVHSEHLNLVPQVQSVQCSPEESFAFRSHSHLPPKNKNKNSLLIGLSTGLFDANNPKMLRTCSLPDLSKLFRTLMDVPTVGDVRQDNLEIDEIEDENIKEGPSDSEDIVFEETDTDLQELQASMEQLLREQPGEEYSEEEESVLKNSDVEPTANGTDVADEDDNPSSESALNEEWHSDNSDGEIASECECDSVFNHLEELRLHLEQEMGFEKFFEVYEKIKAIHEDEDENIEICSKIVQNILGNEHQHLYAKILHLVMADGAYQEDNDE

[13] = target: T5, Serine/threonine-protein kinase Nek1 (Homo sapiens); conditions: at 1 µM
[14] = target: T6, Serine/threonine-protein kinase Nek2 (Homo sapiens) (UniProt P51955); conditions: at 0.1 µM
T6 sequence (whole entry): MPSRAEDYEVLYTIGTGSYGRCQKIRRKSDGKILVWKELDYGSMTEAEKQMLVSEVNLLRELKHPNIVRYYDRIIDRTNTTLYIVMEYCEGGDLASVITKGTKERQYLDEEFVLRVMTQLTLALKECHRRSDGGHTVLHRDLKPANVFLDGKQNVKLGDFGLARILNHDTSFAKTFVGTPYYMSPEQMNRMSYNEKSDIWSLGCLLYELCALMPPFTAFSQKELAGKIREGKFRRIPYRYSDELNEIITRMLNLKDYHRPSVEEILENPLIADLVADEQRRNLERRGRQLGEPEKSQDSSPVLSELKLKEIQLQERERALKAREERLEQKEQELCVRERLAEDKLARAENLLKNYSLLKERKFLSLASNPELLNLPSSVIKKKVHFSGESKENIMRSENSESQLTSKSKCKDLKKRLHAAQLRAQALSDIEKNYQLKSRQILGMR

[15] = target: T6, Serine/threonine-protein kinase Nek2 (Homo sapiens); conditions: at 1 µM
[16] = target: Serine/threonine-protein kinase Nek6 (Homo sapiens) (UniProt Q9HC98); conditions: at 0.1 µM
Serine/threonine-protein kinase Nek6 (Homo sapiens), sequence (Q9HC98 whole entry): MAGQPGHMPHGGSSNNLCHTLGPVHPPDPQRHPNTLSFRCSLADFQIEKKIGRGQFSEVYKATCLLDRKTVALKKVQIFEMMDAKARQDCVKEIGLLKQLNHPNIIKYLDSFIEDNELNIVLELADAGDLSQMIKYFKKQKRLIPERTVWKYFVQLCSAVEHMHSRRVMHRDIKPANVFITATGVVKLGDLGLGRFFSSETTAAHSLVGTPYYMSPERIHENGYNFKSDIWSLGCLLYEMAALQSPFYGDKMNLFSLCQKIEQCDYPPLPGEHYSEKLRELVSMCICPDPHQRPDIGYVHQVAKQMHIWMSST

[17] = target: Serine/threonine-protein kinase Nek6 (Homo sapiens) (UniProt Q9HC98); conditions: at 1 µM
[18] = target: Serine/threonine-protein kinase Nek7 (Homo sapiens) (UniProt Q8TDX7); conditions: at 0.1 µM
Serine/threonine-protein kinase Nek7 (Homo sapiens), sequence (Q8TDX7 whole entry, looked up): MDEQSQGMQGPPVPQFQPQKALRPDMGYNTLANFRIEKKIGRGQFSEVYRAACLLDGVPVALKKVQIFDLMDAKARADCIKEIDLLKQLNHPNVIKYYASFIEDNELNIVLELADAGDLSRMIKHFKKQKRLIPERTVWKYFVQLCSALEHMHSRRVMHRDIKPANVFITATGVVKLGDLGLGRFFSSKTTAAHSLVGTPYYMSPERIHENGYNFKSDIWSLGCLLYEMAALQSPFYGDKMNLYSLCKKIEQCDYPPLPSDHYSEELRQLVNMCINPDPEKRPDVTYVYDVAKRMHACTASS

[19] = target: Serine/threonine-protein kinase Nek7 (Homo sapiens) (UniProt Q8TDX7); conditions: at 1 µM
[20] = target: T7, Serine/threonine-protein kinase Nek9 (Homo sapiens) (UniProt Q8TD19); conditions: at 0.1 µM;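 also: reported value is the mean percent inhibition of NEK9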
T7 sequence (whole entry): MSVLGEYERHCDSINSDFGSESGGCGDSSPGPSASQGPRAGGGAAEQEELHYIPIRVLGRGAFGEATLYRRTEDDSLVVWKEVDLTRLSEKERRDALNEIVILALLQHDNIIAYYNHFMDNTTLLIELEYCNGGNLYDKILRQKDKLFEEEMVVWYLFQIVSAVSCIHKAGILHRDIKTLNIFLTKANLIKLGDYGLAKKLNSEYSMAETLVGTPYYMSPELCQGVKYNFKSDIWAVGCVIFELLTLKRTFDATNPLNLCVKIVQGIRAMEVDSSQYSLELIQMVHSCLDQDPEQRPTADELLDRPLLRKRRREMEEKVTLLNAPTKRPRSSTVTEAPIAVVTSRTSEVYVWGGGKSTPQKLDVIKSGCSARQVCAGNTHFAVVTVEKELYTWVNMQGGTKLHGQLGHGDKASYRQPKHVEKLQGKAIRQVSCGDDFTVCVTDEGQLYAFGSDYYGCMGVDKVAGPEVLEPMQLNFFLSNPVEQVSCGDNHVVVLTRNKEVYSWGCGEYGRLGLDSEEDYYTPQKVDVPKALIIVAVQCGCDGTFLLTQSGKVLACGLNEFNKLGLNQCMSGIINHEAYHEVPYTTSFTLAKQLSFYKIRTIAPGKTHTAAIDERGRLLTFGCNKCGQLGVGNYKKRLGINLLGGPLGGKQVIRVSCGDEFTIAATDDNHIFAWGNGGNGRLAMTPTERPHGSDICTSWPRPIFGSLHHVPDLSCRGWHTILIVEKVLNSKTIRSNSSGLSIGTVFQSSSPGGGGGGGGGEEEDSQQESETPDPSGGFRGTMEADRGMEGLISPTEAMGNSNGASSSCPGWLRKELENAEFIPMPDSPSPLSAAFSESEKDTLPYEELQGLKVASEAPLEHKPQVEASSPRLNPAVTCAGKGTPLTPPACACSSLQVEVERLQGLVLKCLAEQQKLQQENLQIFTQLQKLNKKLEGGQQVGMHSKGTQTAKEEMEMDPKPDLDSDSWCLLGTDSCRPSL

Sphingosine kinase 1 (Homo sapiens), sequence (Q9NYA1 whole entry): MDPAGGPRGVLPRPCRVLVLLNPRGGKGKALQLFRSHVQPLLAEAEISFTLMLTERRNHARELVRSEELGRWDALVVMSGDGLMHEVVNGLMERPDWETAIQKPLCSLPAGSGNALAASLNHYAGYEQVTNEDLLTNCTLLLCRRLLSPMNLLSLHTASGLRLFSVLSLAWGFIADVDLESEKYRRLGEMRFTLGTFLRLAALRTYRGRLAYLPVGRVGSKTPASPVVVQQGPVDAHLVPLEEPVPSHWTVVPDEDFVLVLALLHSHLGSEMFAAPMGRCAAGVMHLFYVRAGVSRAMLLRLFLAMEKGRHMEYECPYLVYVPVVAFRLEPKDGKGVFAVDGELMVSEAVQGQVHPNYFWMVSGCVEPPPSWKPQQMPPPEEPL

How did the inhibition [1] turn out when `CNC(=O)c1sc(-n2cnc3cc(OC)c(OC)cc32)cc1OCc1ccccc1C(F)(F)F` was run?
The inhibition was -2.69%.

And the inhibition [2]?
The inhibition was -1.57%.

What about the inhibition [3] of the same molecule?
The inhibition was -1.5%.

What about the inhibition [4] of the same molecule?
Its inhibition is 5.33%.

What about the inhibition [5] of the same molecule?
The inhibition was 1.77%.

And the inhibition [6]?
The inhibition was 9.1%.

And the inhibition [7]?
Its inhibition is 6.49%.

And the inhibition [8]?
Its inhibition is 4.41%.

And the inhibition [9]?
Its inhibition is 2.57%.

And the inhibition [10]?
Its inhibition is 7.72%.

What about the inhibition [11] of the same molecule?
The inhibition was 5.28%.

And the inhibition [12]?
Its inhibition is 1.76%.

What about the inhibition [13] of the same molecule?
Its inhibition is 2.01%.

What about the inhibition [14] of the same molecule?
Its inhibition is 3.26%.

And the inhibition [15]?
Its inhibition is 4.32%.

And the inhibition [16]?
The inhibition was 1.25%.

And the inhibition [17]?
Its inhibition is 1.86%.

What about the inhibition [18] of the same molecule?
The inhibition was 1.64%.

What about the inhibition [19] of the same molecule?
Its inhibition is -2.15%.

What about the inhibition [20] of the same molecule?
The inhibition was 7.04%.
